Measurements: PubChem BioAssay (NCATS)
Inconclusive results are not listed. Activity calls are given as the source filed them. Calls follow the shape of the full dose curve.
Potency is read from the fitted curve at half-maximal effect.

Assay: VSVG counterscreen qHTS to identify inhibitors of SARS-CoV-2 cell entry (AID 1645847); also: nearly all actives have a fitted effect of over 65% in size
Settings: VSV-G pseudotyped particle entry, luciferase; series mostly up to 57.2 µM
How it was run: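 Entry of VSV-G pseudotyped particles into human ACE2-expressing HEK293 cells was measured by luciferase luminescence 48 h after infection, with compound added 1 h beforehand.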
With CC(C)OC(=O)[C@H](C)N[P@](=O)(CO[C@H](C)Cn1cnc2c(N)ncnc21)Oc1ccccc1 the Potency was 0.0096 µM (active). In the case of CCOc1ccc2c(c1)C(C)=CC(C)(C)N2, the Potency is reported as 55.5 µM (active). With Nc1nc(Cl)nc2c1ncn2C1CC(O)C(CO)O1 (configuration not stated) the Potency was 19.2 µM (active). With CC[C@@]1(O)C(=O)OCc2c1cc1n(c2=O)Cc2cc3c([N+](=O)[O-])cccc3nc2-1 the Potency was 0.0221 µM (active). In the case of CC(C)c1nc(CN(C)C(=O)N[C@@H](CCN2CCOCC2)C(=O)N[C@H](CC[C@H](Cc2ccccc2)NC(=O)OCc2cncs2)Cc2ccccc2)cs1, the Potency is reported as 21.5 µM (active). For CC[C@H]1OC(=O)[C@H](C)[C@@H](O[C@H]2C[C@@](C)(OC)[C@@H](O)[C@H](C)O2)[C@H](C)[C@@H](O[C@@H]2O[C@H](C)C[C@H](N(C)C)[C@H]2O)[C@](C)(O)C[C@@H](C)CN(C)[C@H](C)[C@@H](O)[C@]1(C)O, the Potency was “inactive”. With C=C1CC[C@H](O)C/C1=C\C=C1/CCC[C@]2(C)[C@@H]([C@H](C)CCCC(C)C)CC[C@@H]12 the Potency was 24.1 µM (active). In the case of C=C[C@]1(C)C[C@@H](OC(=O)CSCCN(CC)CC)[C@]2(C)[C@H](C)CC[C@]3(CCC(=O)[C@H]32)[C@@H](C)[C@@H]1O, the Potency is reported as 15.2 µM (active). In the case of CCN(CC)Cc1cc(Nc2ccnc3cc(Cl)ccc23)ccc1O, the Potency is reported as 3.04 µM (active). For CN1C(CC(=O)c2ccccc2)CCCC1CC(O)c1ccccc1 (configuration not stated), the Potency was 3.83 µM (active). In the case of C=C(NC(=O)C(=C)NC(=O)c1csc(C2=N[C@H]3c4csc(n4)[C@H]4NC(=O)c5csc(n5)[C@H]([C@@](C)(O)[C@@H](C)O)NC(=O)[C@H]5CSC(=N5)C(=CC)NC(=O)[C@H]([C@@H](C)O)NC(=O)c5csc(n5)[C@]3(CC2)NC(=O)[C@H](C)NC(=O)C(=C)NC(=O)[C@H](C)NC(=O)[C@H](C(C)CC)N[C@@H]2C=Cc3c([C@H](C)O)cc(nc3[C@H]2O)C(=O)O[C@@H]4C)n1)C(N)=O (some centres not stated), the Potency is reported as 1.71 µM (active). In the case of CC(C)OC(=O)CCC/C=C\C[C@@H]1[C@@H](/C=C/[C@@H](O)COc2cccc(C(F)(F)F)c2)[C@H](O)C[C@@H]1O, the Potency is reported as 10.8 µM (active).
